Hit rate of the full screen: of about 320,000 compounds, about 2,100 (0.66%) were called active. Roughly 53% stayed inconclusive and do not appear here. The call rests on the fitted dose curve; in most records, active means well fitted inhibition curve with a large enough effect in the signal ratio, with a control signal flat (not every such curve was filed as active); inconclusive means small, poorly fitted or top-dose-only effect, or effect the other way, or a change in a side signal; inactive means flat fitted curve, though single readings scatter; the % refers to the signal ratio. The full list was thinned out, with actives kept by preference.
Assay: qHTS Assay for Lipid Storage Modulators in Drosophila S3 Cells;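 on cell number change: cells counted by Cell Tracker Red CMTPX staining in the red channel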; on lipid storage change, negative = inhibition: on the % scale 0 is the no-effect control and ±100 the full control effect
Conditions: BODIPY lipid droplet fluorescence, 18-24 h, cells fed with added oleic acid; cell number change: measured here: cell count max response; series mostly up to 46.1 µM; lipid storage change, negative = inhibition: at the top concentration
Summary of the method: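 Laser-scanning cytometry quantifies lipid droplet accumulation (500–530 nm total intensity; droplet/cell object ratio) in oleic acid-fed (400 uM added) Drosophila S3 cells treated with a concentration series. 20 uM Triacsin C defined 100% inhibition.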
For COc1ccc(-c2cc(C(=O)Nc3nc4ccccc4s3)c3ccccc3n2)cc1OC, the “lipid storage change, negative = inhibition” value was 24.3% (inactive) and the cell number change was 2.3%.
In the case of COc1ccc(-c2cn[nH]c2-c2ccc(OCC(=O)NN)cc2O)cc1OC, the “lipid storage change, negative = inhibition” value is reported as 4.99% (inactive) and the cell number change is reported as 12.9%.
For Cc1ccc(Cn2nc(C)c(NC(=O)CCCn3nc([N+](=O)[O-])c(Cl)c3C)c2C)cc1, the Potency was 8.2 µM (active) and the cell number change was -28.1%.
In the case of O=C1NCCN1C(=O)C12CC3CC(CC(C3)C1)C2, the “lipid storage change, negative = inhibition” value is reported as 0.211% (inactive) and the cell number change is reported as -1.76%.
With COc1ccc(C(C)=O)cc1COC(=O)CNC(=O)c1ccc(Cl)cc1 the “lipid storage change, negative = inhibition” value was -8.38% (inactive) and the cell number change was -0.097%.
With CC1CCc2nn(CC(=O)NCc3ccco3)cc2C1 (stereo not given) the “lipid storage change, negative = inhibition” value was 8.35% (inactive) and the cell number change was -0.142%.
With COc1ccc(S(=O)(=O)N2CCOCC2)cc1NC(=O)CSc1nnc2c(n1)[nH]c1ccccc12 the “lipid storage change, negative = inhibition” value was -9.37% (inactive) and the cell number change was -0.0197%.
For CC(=O)Nc1cccc(/C(C)=N/NC(=O)c2ccc(NS(=O)(=O)c3cccs3)cc2)c1, the “lipid storage change, negative = inhibition” value was -1.63% (inactive) and the cell number change was 10.3%.
For CCC(c1nnc(SCC(=O)Nc2ccc(N3CCOCC3)cc2)n1Cc1ccccc1)N(C)C (stereo not given), the “outcome” value was “inactive”.
For O=C(Oc1ccccc1)c1c(Cl)cccc1P(=O)(O)O, the Potency was 3.66 µM (active) and the cell number change was 3.12%.
In the case of COc1ccccc1NC(=O)N1CCCC1C(=O)NCc1ccccc1 (stereo not given), the “lipid storage change, negative = inhibition” value is reported as -8.56% (inactive) and the cell number change is reported as -7.89%.
With O=c1cc2c(n[nH]1)CCCC2 the Potency was 0.58 µM (active) and the cell number change was -2.03%.
In the case of CC1CCN(C(=O)C2CCCN(c3ncnc4c3nc3n4CCCCC3)C2)CC1 (stereo not given), the “lipid storage change, negative = inhibition” value is reported as 20.4% (inactive) and the cell number change is reported as -11.2%.
For CCN(CCCNC(=O)C1CCN(S(=O)(=O)c2cnc[nH]2)CC1)c1ccccc1, the “outcome” value was “inactive”.
For CC(C)c1nnc(NC(=O)C2CCN(C(=O)Nc3ccc(Cl)cc3)CC2)s1, the “lipid storage change, negative = inhibition” value was 3.85% (inactive) and the cell number change was 5.41%.
In the case of O=C(CNC(=O)c1ccccc1)OCc1cccc([N+](=O)[O-])c1, the “lipid storage change, negative = inhibition” value is reported as 0.419% (inactive) and the cell number change is reported as -2.11%.
With O=C(COC(=O)c1cccc(C(=O)OCC(=O)NC2CCCCC2)n1)NC1CCCCC1 the Potency was 20.6 µM (active) and the cell number change was -17.1%.
With CC1CN(C(=O)c2ccc(COc3ccc4ccccc4c3)o2)CC(C)O1 (stereo not given) the “lipid storage change, negative = inhibition” value was 17.9% (inactive) and the cell number change was 18.9%.
In the case of COc1ccc(C(=O)C[n+]2cccc(C)c2)cc1, the “lipid storage change, negative = inhibition” value is reported as 4.32% (inactive) and the cell number change is reported as 11.3%.
In the case of O=C1NC(c2ccccc2Cl)Nc2ccccc21 (stereo not given), the “lipid storage change, negative = inhibition” value is reported as -6.86% (inactive) and the cell number change is reported as -2.9%.
With CCc1cc(C(=O)N2CCN(S(=O)(=O)c3cc(C)ccc3C)CC2)sc1C the Potency was 20.6 µM (active) and the cell number change was -8.23%.
With Cc1ccc(CNC(=O)C2CCCN(S(=O)(=O)c3cnc[nH]3)C2)cc1 (stereo not given) the “outcome” value was “inactive” and the cell number change was -11.5%.
For CCCOc1ccccc1C(=O)N(Cc1ccco1)C1CCS(=O)(=O)C1 (stereo not given), the “lipid storage change, negative = inhibition” value was -5.58% (inactive) and the cell number change was -17.8%.
With CC1=CN2C(=N)/C(=C/c3ccc(C)o3)C(=O)N=C2S1 the “lipid storage change, negative = inhibition” value was -1.21% (inactive) and the cell number change was -10.7%.
In the case of Cc1cc(C)c(O)c(-c2cc(C(=O)Nc3cccnc3)[nH]n2)c1, the “lipid storage change, negative = inhibition” value is reported as -22.1% (inactive) and the cell number change is reported as -5.15%.
With Cc1cc(C)c2nc(N3CCCC(C(=O)NCCN4CCOCC4)C3)sc2c1 (stereo not given) the “outcome” value was “inactive” and the cell number change was -0.96%.
Potency means the concentration at half of the fitted maximal effect.
